For 17 molecules, Potency results are on record in PubChem BioAssay (NCATS).

Results filed as inconclusive are left out. Activity calls are given as the source filed them. Calls follow the shape of the dose curve; as a rule, active = well fitted inhibition curve with a large enough effect; inconclusive = small, poorly fitted or top-dose-only effect; inactive = flat fitted curve, though single readings scatter.

What all share (assay): qHTS profiling for inhibitors of Plasmodium falciparum proliferation (AID 504749); also: nearly all actives have a fitted effect of over 60% in size
Conditions in all cases: P. falciparum in erythrocytes, SYBR Green DNA, 72 h; series mostly up to 28.7 µM
In general terms: qHTS replaces the single test concentration by a dilution series.

Experiment [1] has as its system AA1029. Summed up: (§1)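 P. falciparum-infected erythrocytes (0.3% parasitemia, 2.5% hematocrit) incubated with compound 72 h at 37 C, 5% CO2. Parasite DNA detected by SYBR Green after lysis, overnight at room temperature; normalised to 0.29 uM artemisinin and DMSO.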
For experiment [2], the system named is AS120. Summed up: as §1
Experiment [3] deals with ATS189. Summed up:
as §1

In experiment [4] the test system is ATS95. The method, boiled down: as §1
The subject of experiment [5] is C2A. The method, boiled down:
as §1

The test system of experiment [6] is CP185. Summed up: as §1
The subject of experiment [7] is CP191. The method, boiled down: as §1
The test system of experiment [8] is CP217. Summed up: as §1
In experiment [9] the test system is CP237. Summed up:
as §1

Experiment [10] deals with CP238. The method, boiled down:
as §1

Experiment [11] concerns CP247. Summed up: as §1
Experiment [12] concerns CP250. The method, boiled down:
as §1

The subject of experiment [13] is CP252. Summed up:
as §1

In experiment [14] the test system is CP192. Summed up:
as §1

Experiment [15] relates to CP194. The method, boiled down: as §1
The subject of experiment [16] is CP201. Summed up:
as §1

Experiment [17] relates to CP203. Summed up: as §1
For experiment [18], the system named is CP211. The method, boiled down:
as §1

Experiment [19] deals with CP215. Summed up:
as §1
Potency is read from the fitted curve at half-maximal effect.

Take `CC(C)C1=CC2=CC[C@@H]3[C@](C)(CCC[C@@]3(C)C(=O)O)[C@H]2CC1`: the Potency result in experiment [1], in experiment [2], in experiment [3], in [4], in experiment [5] and in experiment [6] was “inactive” in each case. Moreover, the Potency entry in [7], in experiment [8], in [9], in experiment [10], in experiment [11] and in experiment [12] was “inactive” throughout. Also, the Potency result in experiment [13] was “inactive”.
Turning to `CO/N=C(/C(=O)N[C@@H]1C(=O)N2C(C(=O)O)=C(COC(N)=O)CS[C@H]12)c1ccco1`, the Potency result in experiment [1], in [2], in experiment [3], in experiment [4], in [5] and in experiment [6] was “inactive” each time. Besides, the Potency entry in experiment [7], in experiment [14], in [15], in experiment [16], in [17] and in experiment [18] was “inactive” each time. Also, the Potency entry in [19], in [8], in [9], in experiment [10], in experiment [11] and in [12] was “inactive” in each case. For the same molecule, the Potency result in experiment [13] was “inactive”.
Regarding `CCCCCCCCCC(=O)NO`, the Potency result in [1], in experiment [2], in experiment [3], in experiment [4], in [5] and in experiment [6] was “inactive” throughout. The Potency result in experiment [14], in [15], in experiment [16], in experiment [17], in experiment [18] and in experiment [19] was “inactive” throughout. Besides, the Potency result in experiment [8], in [9], in experiment [10], in experiment [11], in [12] and in [13] was “inactive” in each case.
Regarding `Oc1cccc(O)c1O`, the Potency entry in experiment [1], in experiment [4], in experiment [5], in experiment [6], in [8] and in [10] was “inactive” throughout. Moreover, the Potency entry in experiment [12] and in [13] was “inactive” each time.
Regarding `C[C@]12CCC(=O)C[C@@H]1CC[C@@H]1[C@@H]2CC[C@]2(C)C=CC[C@@H]12`, the Potency entry in experiment [1], in experiment [2], in [3], in [4], in [5] and in experiment [6] was “inactive” each time. For the same molecule, the Potency entry in experiment [7], in [14], in experiment [15], in experiment [16], in [17] and in experiment [18] was “inactive” each time. Further, the Potency result in experiment [19], in experiment [8], in [10], in [11] and in experiment [13] was “inactive” each time.
Consider `CN1CCc2c(c3ccccc3n2Cc2ccccc2)C1`, for which the Potency entry in [2], in [3], in experiment [5], in experiment [6], in experiment [7] and in [14] was “inactive” each time. Also, the Potency entry in experiment [16], in experiment [8], in experiment [10], in [11], in experiment [12] and in experiment [13] was “inactive” each time. In addition, the Potency in experiment [9] is 5.01 µM (active).
Consider `O=C1CCC(c2ccccc2)(C2CCN(Cc3ccccc3)CC2)C(=O)N1` (configuration not stated), for which the Potency result in [1], in experiment [2], in experiment [3], in [4], in [5] and in [6] was “inactive” throughout. Further, the Potency entry in [7], in experiment [14], in experiment [15], in experiment [16], in experiment [17] and in experiment [18] was “inactive” throughout. The Potency result in [19], in experiment [8], in [10], in [11], in [12] and in [13] was “inactive” throughout. In addition, the Potency in experiment [9] is 11.2 µM (active).
Turning to `C=CCCCCCCCCC(=O)OC`, the Potency result in experiment [1], in experiment [2], in [3], in experiment [4], in [5] and in experiment [6] was “inactive” throughout. In addition, the Potency result in experiment [7], in experiment [14], in [15], in experiment [16], in experiment [17] and in experiment [18] was “inactive” in each case. Also, the Potency result in experiment [19], in experiment [8], in experiment [9], in experiment [10], in experiment [11] and in experiment [12] was “inactive” in each case. Besides, the Potency entry in experiment [13] was “inactive”.
As for `NC(=O)Oc1ccc(Cc2ccccc2)cc1`, the Potency result in [1], in experiment [2], in experiment [3], in [4], in experiment [5] and in [6] was “inactive” throughout. Moreover, the Potency entry in [7], in [14], in experiment [15], in experiment [16], in [17] and in experiment [18] was “inactive” in each case. Besides, the Potency entry in [19], in [8], in [9], in experiment [10], in [11] and in experiment [12] was “inactive” in each case. In experiment [13], the Potency result was “inactive”.
`Oc1ccc(Cl)c2c1CCC2`: the Potency entry in [1], in experiment [2], in [3], in experiment [4], in [5] and in experiment [6] was “inactive” in each case. Further, the Potency entry in experiment [7], in experiment [14], in experiment [15], in experiment [16], in [17] and in experiment [18] was “inactive” in each case. Besides, the Potency entry in experiment [19], in [8], in experiment [9], in [10], in experiment [11] and in experiment [12] was “inactive” each time. In addition, in experiment [13], the Potency result was “inactive”.
For the molecule `CCCCC/C=C\C/C=C\C/C=C\CCCCC(=O)O`, the Potency entry in [1], in [2], in [3], in experiment [4], in [5] and in experiment [6] was “inactive” each time. Also, the Potency entry in experiment [7], in experiment [14], in [15], in [16], in [17] and in experiment [18] was “inactive” in each case. Moreover, the Potency entry in [19], in experiment [8], in experiment [9], in experiment [10], in [11] and in experiment [12] was “inactive” throughout. In addition, the Potency result in [13] is “inactive”.
Turning to `O=C(OCc1ccccc1)c1ccc(O)cc1`, the Potency result in experiment [1], in [2], in [3], in experiment [4], in [5] and in [6] was “inactive” each time. Also, the Potency entry in [7], in [14], in experiment [15], in [16], in experiment [17] and in [18] was “inactive” throughout. Further, the Potency entry in experiment [19], in experiment [8], in experiment [9], in [10], in experiment [11] and in [12] was “inactive” each time. For the same molecule, in experiment [13], the Potency result is “inactive”.
`CC/C=C\C/C=C\C/C=C\C/C=C\C/C=C\CCCC(=O)O`: the Potency result in [1], in [2], in experiment [3], in [4], in experiment [5] and in experiment [6] was “inactive” throughout. For the same molecule, the Potency entry in experiment [7], in experiment [14], in experiment [15], in [16], in experiment [17] and in [18] was “inactive” in each case. The Potency entry in experiment [19], in experiment [8], in experiment [9], in [10], in experiment [12] and in experiment [13] was “inactive” throughout.
On to `CCSc1ccc2c(c1)N(CCCN1CCN(C)CC1)c1ccccc1S2`, for which the Potency result in [1], in experiment [2], in [3], in experiment [4], in experiment [5] and in experiment [6] was “inactive” in each case. Further, the Potency entry in [7], in [14], in experiment [15], in [16], in experiment [17] and in [18] was “inactive” throughout. For the same molecule, the Potency entry in experiment [19], in [8], in experiment [9], in [10], in [11] and in [12] was “inactive” throughout. Moreover, in experiment [13], the Potency entry was “inactive”.
`O=C(O)CC/C=C\CC[C@@H]1[C@@H](N2CCCCC2)[C@@H](O)C[C@@H]1OCc1ccc(-c2ccccc2)cc1`: the Potency result in experiment [1], in [2], in [3], in [4], in experiment [5] and in [6] was “inactive” in each case. The Potency result in experiment [14], in experiment [15], in experiment [16], in [17], in experiment [18] and in [19] was “inactive” throughout. The Potency result in experiment [8], in [10], in experiment [11], in experiment [12] and in [13] was “inactive” in each case.
For the molecule `COc1ccccc1N1CCN(CCCC(=O)c2ccc(F)cc2)CC1`, the Potency entry in [1], in experiment [2], in experiment [3], in [4], in experiment [5] and in experiment [6] was “inactive” throughout. Further, the Potency entry in [14], in [15], in experiment [16], in experiment [17], in experiment [18] and in experiment [19] was “inactive” in each case. In addition, the Potency entry in [8], in experiment [9], in [10], in experiment [11], in experiment [12] and in experiment [13] was “inactive” in each case.
Turning to `O=C(CCCN1CCN2CCCC2C1)c1ccc(F)cc1` (configuration not stated), the Potency entry in experiment [2], in experiment [5], in [6], in [7], in experiment [14] and in experiment [16] was “inactive” throughout. The Potency entry in experiment [17], in experiment [19], in experiment [8], in [11], in experiment [12] and in experiment [13] was “inactive” in each case. For the same molecule, in experiment [9], the Potency is 10 µM (active).
